Measured values: PubChem BioAssay AID1345085 (National Center for Advancing Translational Sciences (NCATS), 2018)
Records with an inconclusive call do not appear. Calls of active or inactive are those of the source. The call rests on the fitted dose curve; in most records, active means well fitted cell-killing curve with a large enough effect; inconclusive means small, poorly fitted or top-dose-only effect, or effect the other way; inactive means no such curve, though single readings can be large or run the other way.

Test system: Tov-21-G
Test: Confirmatory qHTS for gynecologic anti-cancer compounds from libraries of approved drugs and bioactive compounds; further: nearly all actives have a fitted effect of over 55% in size
Settings: gynecologic cancer cell panel viability, ATPlite luminescence, 48 h; series mostly up to 57.7 µM
Procedure, shortened: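 ATPlite luminescence read-out of cell viability; IC50 from 11-point 1:3 titrations, 57.5 uM to 0.977 nM, 48 h compound exposure at 37 C, 5% CO2. Cells seeded at 1,000/well 16 h before dosing.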
Potency means the concentration at half of the fitted maximal effect.

Row | SMILES | Potency
1 | Cc1ccc(C(N)=O)cc1Nc1nccc(-c2cn(C(C)C)c3cnccc23)n1 | 9.68 µM (active)
2 | CCOc1cc2ncc(C#N)c(Nc3ccc(F)c(Cl)c3)c2cc1NC(=O)/C=C/CN(C)C | 2.17 µM (active)
3 | Cc1ccc(C(=O)Nc2ccc(CN3CCN(C)CC3)c(C(F)(F)F)c2)cc1C#Cc1cnc2[nH]ncc2c1 | 0.0273 µM (active)
4 | CCN(CC)CCOc1ccc(/C(=C(\Cl)c2ccccc2)c2ccccc2)cc1 | 126 µM (active)
5 | COCCOc1nc(-c2ccc(Cl)c(Cl)c2)n(-c2ccc(NC(=O)CCl)cc2)n1 | 1.72 µM (active)
6 | Cc1ccc2nc(N)[nH]c(=O)c2c1Sc1ccncc1 | inactive
7 | CCC1C(=O)N(C)c2cnc(Nc3ccc(C(=O)NC4CCN(C)CC4)cc3OC)nc2N1C1CCCC1 (stereo unspecified) | 1.93 µM (active)
8 | C=CC(=O)Nc1cccc(Oc2nc(Nc3ccc(N4CCN(C)CC4)cc3)ncc2Cl)c1 | 3.85 µM (active)
9 | O=C(/C=C/c1cccc(S(=O)(=O)Nc2ccccc2)c1)NO | 4.73 µM (active)
10 | CC(=O)NCC(=O)N1C2CCC1c1cc(Nc3ncc(C(F)(F)F)c(NC4CCC4)n3)ccc12 (stereo unspecified) | 3.06 µM (active)
11 | CCCCc1oc2ccccc2c1C(=O)c1cc(I)c(OCCN(CC)CC)c(I)c1 | 56.2 µM (active)
12 | Cc1nc(NC(=O)N2CCCC2C(N)=O)sc1-c1ccnc(C(C)(C)C(F)(F)F)c1 (stereo unspecified) | 10.9 µM (active)
13 | Cc1ccc(-n2[nH]c(C)c(N=Nc3cccc(-c4cccc(C(=O)O)c4)c3O)c2=O)cc1C | inactive
14 | CN(C)C/C=C/C(=O)Nc1cc2c(Nc3ccc(F)c(Cl)c3)ncnc2cc1OC1CCOC1 (stereo unspecified) | 3.43 µM (active)
15 | COc1cccc2c1C(=O)c1c(O)c3c(c(O)c1C2=O)C[C@@](O)(C(=O)CO)C[C@@H]3O[C@H]1C[C@H](N)[C@H](O[C@@H]2CCCCO2)[C@H](C)O1 | 8.63 µM (active)
16 | CC(C)C[C@H](NC(=O)[C@@H](NC(=O)c1cccc(-c2ccccc2)n1)[C@@H](C)O)B(O)O | 1.72 µM (active)

Row | SMILES | Potency
17 | COc1cc2c(Nc3ccc(NC(=O)c4ccccc4)cc3)ncnc2cc1OCCCN1CCOCC1 | 19.3 µM (active)
18 | CC(C)n1c(/C=C/[C@@H](O)C[C@@H](O)CC(=O)O)c(-c2ccc(F)cc2)c2ccccc21 | inactive
19 | CCc1c2c(nc3ccc(O)cc13)-c1cc3c(c(=O)n1C2)COC(=O)[C@]3(O)CC | 1.09 µM (active)
20 | COc1cccc2c1C(=O)c1c(O)c3c(c(O)c1C2=O)C[C@@](O)(C(=O)CO)C[C@@H]3O[C@H]1C[C@H](N)[C@H](O)[C@H](C)O1 | 2.43 µM (active)
21 | NCCOc1cc(C(=O)Nc2cc(OCCN)c3ccccc3n2)nc(C(=O)Nc2cc(OCCN)c3ccccc3n2)c1 | 24.3 µM (active)
22 | CC1=C(CO)C(=O)O[C@@H]([C@@H](C)[C@H]2CC[C@H]3[C@@H]4C[C@H]5O[C@]56[C@@H](O)C=CC(=O)[C@]6(C)[C@H]4CC[C@]23C)C1 | 3.35 µM (active)
23 | COc1cc(-c2nn(C3CCC(N4CCN(C(C)=O)CC4)CC3)c3ncnc(N)c23)ccc1NC(=O)c1cc2ccccc2n1C (stereo unspecified) | 1.09 µM (active)
24 | CC(C)CC(=O)Nc1n[nH]c2c1CN(C(=O)C1CCN(C)CC1)C2(C)C | 3.85 µM (active)
25 | CNC1CCC(N(Cc2cccc(-c3ccncc3)c2)C(=O)c2sc3ccccc3c2Cl)CC1 (stereo unspecified) | 19.3 µM (active)
26 | O=C(c1ccc(F)c(F)c1Nc1ccc(I)cc1F)N1CC(O)([C@@H]2CCCCN2)C1 | 9.68 µM (active)
27 | CCC(=O)N1CCN(c2ccc(-n3c(=O)ccc4cnc5ccc(-c6cnc7ccccc7c6)cc5c43)cc2C(F)(F)F)CC1 | 0.314 µM (active)
28 | CNC(=O)c1nn(C)c2c1C(C)(C)Cc1cnc(Nc3ccc(N4CCN(C)CC4)cc3)nc1-2 | 0.122 µM (active)
29 | COc1ccc(-c2cc3nccn3c(Nc3ncccc3C(N)=O)n2)cc1OC | 4.85 µM (active)
30 | Cc1csc(NC(=O)c2sc3nc4c(c(C(F)(F)F)c3c2N)CCC4)n1 | 1.93 µM (active)
31 | COC(C(=O)N1Cc2[nH]nc(NC(=O)c3ccc(N4CCN(C)CC4)cc3)c2C1)c1ccccc1 (stereo unspecified) | 1.37 µM (active)
